D1 antag = human D1 dopamine receptor antagonism; P21728; HEK293 TREx D1 cells, calcium flux, dopamine EC80; stronger effect = lower value; activity change, negative = inhibition, % at 10 µM; 360,000 compounds, 3.2% hits; AID 504652; in the data active = activity change below about -30%; also: % is scaled to controls: 0 for no effect and ±100 for the full control effect
Target sequence (P21728 whole entry, looked up): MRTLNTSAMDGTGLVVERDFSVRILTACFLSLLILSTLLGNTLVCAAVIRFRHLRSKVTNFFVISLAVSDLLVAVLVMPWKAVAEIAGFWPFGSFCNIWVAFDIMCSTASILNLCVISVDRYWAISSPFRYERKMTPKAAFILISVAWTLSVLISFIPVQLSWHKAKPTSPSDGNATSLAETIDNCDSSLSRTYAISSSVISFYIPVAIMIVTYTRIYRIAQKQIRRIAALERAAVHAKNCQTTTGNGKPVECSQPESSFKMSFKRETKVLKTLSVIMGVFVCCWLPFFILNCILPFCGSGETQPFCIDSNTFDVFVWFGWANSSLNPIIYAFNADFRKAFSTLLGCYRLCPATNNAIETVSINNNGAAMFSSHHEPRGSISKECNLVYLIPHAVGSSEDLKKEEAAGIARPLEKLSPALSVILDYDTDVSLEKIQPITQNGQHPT
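Antagonism measured as reduced calcium response to an EC80 dopamine addition following 180 s compound pre-read; cells were inducible HEK293 Trex D1 plated overnight at 30 C, read kinetically at 1 cycle/sec.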
D1 ag = agonists of human D1 dopamine receptor | activation, % at 2 µM | HEK293 T-REx D1 cells, calcium flux, agonist mode | AID 504660 | 360,000 compounds, 1% hits | P21728; in the data active = activation above about 30%; also: 0% is about no effect
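Inducible HEK293 T-REx D1 cells, force-coupled to calcium signalling, were plated at 4000 cells/well with tetracycline and held overnight at 30 C. After no-wash calcium dye loading, compound-evoked calcium rise over 180 s flagged agonists.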
DRD3 agonist = agonists of human D3 dopamine receptor. P35462. D3R DiscoveRx beta-arrestin cells, luminescence, 90 min. max activation, %. 410,000 compounds, 0.58% hits. AID 652048; in the data active = max activation above about 30%; also: 0% is about no effect
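Agonist-mode cell screen: cells plated at 1500/well and incubated overnight at 37 °C, then exposed to library compounds for 90 min at 37 °C. Detection reagent was added for 30–60 min at room temperature, and luminescence was read.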
D1 potentiator = human D1 dopamine receptor positive modulation; HEK293 TREx D1 cells, calcium flux, dopamine EC20 potentiation; potentiation, % at 10 µM; 360,000 compounds, 0.036% hits; in the data active = potentiation above about 30%; also: 0% is about no effect
D3 antag = antagonists of human D3 dopamine receptor; P35462; D3R cells, DiscoveRx beta-arrestin luminescence, antagonist mode; stronger effect = lower value; max response, negative = inhibition, %; 360,000 compounds, 2.5% hits; AID 652054; in the data active = max response below about -50%; inconclusive = no clear call, values can overlap the other calls; also: % is scaled to controls: 0 for no effect and ±100 for the full control effect
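Cells expressing the human receptor were seeded at 1500 cells/well, incubated overnight at 37 degrees C in 5% CO2, then exposed to library compounds with dopamine controls for 90 minutes at 37 degrees C before luminescent detection.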
Numbers without * were called inactive; ? = inconclusive; . = no result given. Rows were chosen to be rich in hits. Some 6% of all compounds tested hit in one or more screens of this group.

SMILES	D1 antag	D1 ag	DRD3 agonist	D1 potentiator	D3 antag
Cc1cc2c(s1)c1cnn(Cc3cccc(Br)c3)c(=O)c1n2C	-12.8	-0.7	.	0.6	.
Cc1ccc(Cl)cc1N(C)C(=O)c1cc2c(Cl)nc3ccccc3c2s1	7.1	5.0	6.0	-4.2	.
O=C(O)c1ccc(COc2ccccc2/C=C2\NC(=O)N(Cc3ccc(F)cc3)C2=O)cc1	-33.3*	5.5	1.9	5.7	-18.4
c1ccc2[nH]c(-c3ccncc3)nc2c1	7.0	2.7	2.5	0.7	1.8
CC(C)NC(=O)Cn1c(=O)cnc2ccccc21	-55.1*	4.4	-0.1	-5.4	-1.7
N#Cc1ccsc1NC(=O)c1cnccn1	-7.0	1.5	-2.9	-2.9	-52.3*
Cc1[nH]nc2nc3c(c(OC(=O)c4ccccc4)c12)c(=O)n(C)c(=O)n3C	-38.5*	-1.0	.	.	.
C[C@@H](NC(=O)c1nc[nH]c1C(=O)NCC(=O)OCc1ccccc1)c1ccccc1	-22.9	0.2	47.2*	-6.8	76.3
Cn1c(CN2CCCC2)nc2cc(NC(=O)COc3ccc(Cl)cc3)ccc21	-3.7	3.1	-29.9	-17.9	-69.0*
CCOc1ccc(CC(=O)N/N=C(\C)c2cccnc2)cc1	-35.9*	9.1	-1.5	-6.2	-1.8
Cc1cc(C)cc(-n2c3ccc(NC(=O)Cc4cccc5ccccc45)cc3c(=O)n2C)c1	.	.	-11.3	.	-14.2
Cc1ccc(NC(=O)c2ccc(CNS(=O)(=O)c3ccc4c(c3)C(C)(C)C(=O)N4C)cc2)cc1F	-5.1	6.7	7.0	-7.1	.
Cn1c(=O)c2c([nH]c(=S)n2CCCc2ccccc2)n(C)c1=O	7.7	1.1	5.7	-3.5	0.0
COc1ccc(N=C2S/C(=C\c3ccc(Cl)c([N+](=O)[O-])c3)C(=O)N2CCN(C)C)cc1	-8.2	4.5	-4.3	-0.1	-128.1*
CCOC(=O)c1ccccc1NC(=O)N(C)CCc1c(C)nn(CC)c1C	-4.1	-1.7	2.4	-0.1	.
O=C(c1ccccc1)c1coc2ccc(O)c(Cl)c12	75.2	111.2*	-2.3	4.6	-52.3*
COc1cc(-c2cc(C(=O)N(C)Cc3ccccc3)c3ccccc3n2)cc(OC)c1OC	1.5	2.3	32.5*	-6.5	15.5
O=C(Nc1cccc(Cl)c1Cl)c1ccc2c(c1)N(Cc1cccc(Cl)c1)C(=O)c1ccccc1S2(=O)=O	-10.4	13.0	-6.8	-3.6	.
O=C1NCN(C2CCCCC2)CN1	.	.	9.4	.	3.9
CCc1ccc(NC(=O)N2CCN(c3nnc(C)c4c(C)n(-c5ccc(Cl)cc5)nc34)CC2)cc1	-7.8	3.7	-15.8	7.3	.
C=CCn1c(-c2cc(OC)cc(OC)c2)n[nH]c1=S	4.6	-0.6	-0.6	-4.5	-58.9*
S=C(Nc1ccccc1)Nc1ccccn1	.	.	2.9	.	1.7
CCc1ccc(NC(=O)CSc2nc(CSc3ccc(C)cc3)cc(=O)[nH]2)cc1	-3.7	2.0	-9.5	-6.0	-16.8
CCNC(=O)CSc1nc(-c2ccc(F)cc2)cs1	-30.6*	0.3	2.4	-6.7	9.8
Cc1cccc(NC(=O)CSc2nc(C)cc(C)c2C(=O)Nc2ccc(Cl)cc2)c1	30.1	20.5	-3.8	-1.6	.
SMILES	D1 antag	D1 ag	DRD3 agonist	D1 potentiator	D3 antag
O=C(NCc1cccc(Cl)c1)C(=O)Nc1ccc2nc3n(c(=O)c2c1)CCCCC3	5.2	3.9	3.9	-4.0	.
O=C(CSc1nnc(Cn2nnc3ccccc32)o1)N(Cc1ccc(F)cc1)c1ccccc1	-41.2*	2.4	5.2	-2.6	16.1
CNC(=S)NC1CC2CCC(C1)N2Cc1ccccc1 (centres undefined)	-3.5	1.2	-35.4	-10.4	-81.3*
Cc1ccc(S(=O)(=O)N2CCN(C(=O)c3ccnn3C)CC2)cc1C	-33.6*	1.5	-1.2	-4.5	-0.7
COc1ccc(-c2cc(C)no2)cc1S(=O)(=O)Nc1ccccc1	2.2	1.7	-7.0	0.8	?
COc1ccccc1C(=O)Oc1ccc2c(c1)O/C(=C\c1ccncc1)C2=O	33.0	35.8*	-8.5	-3.5	-29.6
CCOC(=O)N1CCN(c2cc(=O)n(Cc3ccc(F)cc3)c(=O)[nH]2)CC1	-36.8*	0.8	5.2	-2.0	-6.8
O=C(CSc1ccc(C(F)(F)F)cc1[N+](=O)[O-])Nc1ccccc1	-12.8	37.2*	3.3	-8.5	-15.2
O=C(CSc1ncc(S(=O)(=O)c2ccc(Cl)cc2)c(=O)[nH]1)Nc1ccc2c(c1)OCCO2	0.4	0.2	-4.2	2.1	.
Cc1ccc(N(C)C(=O)c2cnc(N3CCOCC3)c3ccccc23)cc1C	-36.7*	0.3	9.1	-1.0	.
Cc1ccc(CN2C(=O)c3ccccc3Sc3ccc(C(=O)NCc4ccco4)cc32)cc1	-4.5	2.6	-1.7	-1.3	.
N#CCc1ccc(NC(=O)c2ccc(CN3CCc4ccccc4C3)cc2)cc1	-11.3	5.2	-20.3	-12.7	-53.3*
COC(=O)c1cnc(Oc2ccc(NC(=O)NC(=O)c3c(OC)cccc3OC)cc2)cc1C(F)(F)F	-54.4*	2.4	-11.1	-10.9	-29.5
O=C(NC(c1ccc(-c2ccccc2)cc1)c1cnccn1)C1CCN(Cc2ccc3c(c2)OCO3)CC1 (centres undefined)	.	.	-9.4	.	-65.8*
CCc1ccccc1NC(=O)c1cc(S(=O)(=O)N2CCCC2)cn1C	3.0	3.9	3.6	-1.7	.
COc1ccc(C(C)=O)cc1Cn1cnc2c(cnn2C)c1=O	3.7	2.8	3.7	4.2	-2.8
O=C(COC(=O)/C=C/c1ccccc1Cl)NC(=O)NCc1ccccc1	-10.6	31.8*	-10.7	7.9	20.5
COc1cccc2c1cc1c(=O)n(CC(=O)NCc3ccco3)nc(C)n12	3.5	0.9	3.9	-1.7	.
Oc1ccc2ccccc2c1/C=C/c1ccc2c(Br)cc(Br)c(O)c2n1	.	.	-16.8	.	-103.6*
Cc1cc(O)cc2c1C(=O)/C(=C/c1ccco1)O2	-6.4	42.3*	4.3	-4.2	6.4
COc1ccc(CCNC(=O)C2CCN(S(=O)(=O)c3ccc(C)cc3)CC2)cc1	-34.7*	8.4	-7.8	-12.4	-18.3
Cc1ccc(CSCCNC(=O)c2cccc([N+](=O)[O-])c2)cc1	-43.0*	19.1	-8.8	-7.2	0.0
CCN(CC)C(=O)CC(c1ccc(N(C)C)cc1)c1c(OC)cc(OC)c2ccc(=O)oc12 (centres undefined)	4.8	0.8	-21.7	2.0	-14.9
CCOC(=O)c1ccc(-c2ccc(/C=C(\C#N)C(=O)Nc3c(C)cccc3Cl)o2)cc1	4.4	4.2	10.2	2.0	.
O=C(CSc1nc(=O)[nH]c2c1CCCC2)Nc1ccccc1C(F)(F)F	.	2.1	0.0	-0.3	.

Bioassay records (PubChem)
